CendR NRP1 mod = modulators of CendR peptide binding to NRP-1, primary screen, biochemical, fluorescence polarization, uHTS; AID 602438, 2012; inhibition, % at 25 µM; actives 0.85% (n = 360,000); Neuropilin-1 (Homo sapiens), O14786; FAM-RPARPAR peptide binding to NRP-1;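 active = inhibition or corrected inhibition above about 18%, plus a signal ratio from 0.5 to 1.5, limit read from the data, passing the limit was not always enough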
A3A deaminase = APOBEC3A ssDNA deaminase inhibitors, primary screen, selectivity assay for APOBEC3G inhibitor project, biochemical, FAM/TAMRA oligo cleavage fluorescence | AID 493011, 2011 | actives 0.41% (n = 330,000) | DNA dC->dU-editing enzyme APOBEC-3A (Homo sapiens), P31941 | recombinant A3A, FAM/TAMRA ssDNA deamination fluorescence | inhibition, % at 20 µM;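 active = at least 40% inhibition at 20 µM here, with at most 30% in a related deaminase screen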;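 note: plate controls were A3A with DMSO for no effect and wells lacking A3A enzyme for full effect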
VLA-4 inh = inhibition in human VLA-4 binding assay, primary screen, VLA-4 allosteric modulator project, MLPCN library, flow cytometry, VLA-4 expressing cells; actives 0.2% (n = 330,000); inhibition, % (about 7 µM as worked out from the volumes in the protocol); ligand binding flow cytometry; AID 2557, 2010; in the data active = inhibition above about 50%
beta cell repl = inducers of MIN6 beta-cell proliferation, primary screen, ATP luminescence, uHTS; MIN6 cells proliferation, ATPlite luminescence, 48 h; cells starved in 0.2% serum; 100% = growth in 10% serum; proliferation, % at 10 µM; actives 0.29% (n = 330,000);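 active = compounds whose signal lies at least 3.5 SD above the mean of all wells on their plate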;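 note: 0% = DMSO-treated cells in low-serum medium and 100% = 10% serum control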
APOBEC3G inh = APOBEC3G DNA deaminase inhibitors, primary screen, biochemical, fluorescence, single-stranded DNA substrate, uHTS; DNA dC->dU-editing enzyme APOBEC-3G (Homo sapiens), Q9HC16; recombinant A3G, ssDNA deamination FAM/TAMRA fluorescence; inhibition, % at 20 µM; actives 0.28% (n = 330,000); AID 493012, 2011;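 active = inhibition of at least 40% at 20 µM, with no more than 30% in the related APOBEC3A deaminase screen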;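 note: plate controls were DMSO wells with A3G for no effect and wells lacking A3G enzyme for full effect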
An asterisk follows results filed as active; . = not tested or not shown. Shown are actives, neighbours in structure and some others; about 1.8% of the full set was active somewhere.

SMILES	CendR NRP1 mod	A3A deaminase	VLA-4 inh	beta cell repl	APOBEC3G inh
COc1ccc(S(=O)(=O)N2CCCCC2)cc1NC(=O)c1c(F)cccc1Cl	26*	-3	.	-4	-8
Cc1nc2ncnn2c(N2CCN(C(=O)c3cccc(F)c3)CC2)c1C	26*	0	2	0	-2
Cc1csc(=O)n1CC(=O)OCC(=O)c1c(N)n(CC(C)C)c(=O)n(C)c1=O	-8	5	2	-1	-7
COC(C[C@H]1O[C@H]1[C@@H](O)[C@@H](C)OCc1ccccc1)OC	20*	1	.	-2	2
CCCCNC(=O)C1c2ccccc2OCC(=O)N1Cc1ccc2c(c1)OCO2 (centres undefined)	19*	.	.	.	.
CCOC(=O)Cc1csc(NC(=O)Nc2cccc(Cl)c2)n1	6	7	1	-3	-2
CC(=O)Nc1nc(SCc2ccc(Cl)cc2Cl)n[nH]1	-8	-3	17	0	-6
CC(=O)N1CCC(O)(c2ccc3c(c2)OCO3)CC1	22*	-4	11	-2	-6
Cc1cccc(Cn2c(N(C)Cc3ccccc3)nc3c2c(=O)[nH]c(=O)n3C)c1	26*	1	34	4	-1
O=Cc1ccc(-c2c(-c3ccccc3)oc3c2C(OCCCCO)CCC3)o1 (centres undefined)	-38	.	.	.	.
O=C(Nc1ccccc1C(=O)NCc1ccco1)NC1CCCCC1	20*	0	13	-1	-5
Cc1ccccc1C(=O)NNC(=O)c1cccc(Br)c1	-16	-2	10	-3	-3
Cc1ccc(N2C(=O)c3cccc4c([N+](=O)[O-])ccc(c34)C2=O)c2cccnc12	-12	-3	18	-6	-5
Cc1ccc(/C=C/C2=NN(C)C(=O)CC2)cc1	36*	1	-4	-4	1
CC1(c2ccc(OC(F)F)cc2)NC(=O)N(CC(=O)Nc2ccc(OC(F)F)cc2)C1=O (centres undefined)	18*	-2	3	0	-10
CNC(=S)N/N=C/c1c(C)nn(-c2ccccc2)c1Cl	18	0	.	-2	-2
CCOC(=O)[C@H]1[C@H]2COc3ccccc3[C@@H]2N2C(=O)[C@@H](C)NC(=O)[C@@]12C	28*	-5	0	-1	-7
Cc1cccc(NC(=O)CSc2nc3c([nH]c4ccccc43)c(=O)n2C)c1	2	2	9	-6	1
CCC(=O)Nc1ccc(N2CCOCC2)c(S(=O)(=O)Nc2ccc(Cl)cc2)c1	-1	2	20	-3	37
Cc1c(C)n2c(SCC(=O)N3CCC(C)CC3)nnc2[nH]c1=O	24*	-1	0	3	-11
Cc1nn(-c2ccccc2)c(N2CCCC2)c1/C=C1\N=C(c2ccccc2)OC1=O	76*	0	5	-3	-5
CC1CCC(NC(=O)C2CCC(CNS(=O)(=O)c3cccc4cccnc34)CC2)CC1 (centres undefined)	21*	-5	8	-3	-5
CC(=O)NC(c1cc(F)c2cccnc2c1O)C1CC1 (centres undefined)	26*	-3	9	-1	-6
COCCNC(=S)N(c1ccccc1)C(C)C	-9	2	9	1	-9
CC1(C)CCC(=O)N2CC[C@H]3C[C@H](OC(=O)Nc4ccc5c(c4)OCO5)C[C@@H]1[C@H]32	20*	2	19	11	-6
SMILES	CendR NRP1 mod	A3A deaminase	VLA-4 inh	beta cell repl	APOBEC3G inh
O=C(CC1C(=O)NCCN1C(=O)Nc1ccccc1)Nc1ccc(F)cc1 (centres undefined)	4	-4	3	0	-9
CCCOc1ccc(C(F)(F)F)cc1NC(=O)CCc1c(C)noc1C	0	2	0	-3	-2
CCCCN(C(=O)c1ccc(C)c(S(=O)(=O)N2CCOCC2)c1)c1c(N)n(CC(C)C)c(=O)[nH]c1=O	5	6	19	-2	-1
COc1ccc(N(CC(O)CN2CCCCC2)S(=O)(=O)c2ccc(C)cc2)cc1 (centres undefined)	24*	-2	2	2	-4
CCOC(=O)c1[nH]c(C)c(C(=O)NC2CCCCC2)c1C	-1	-3	10	2	5
Nc1cc(S(=O)(=O)O)cc([N+](=O)[O-])c1O	28*	7	0	-1	-1
O=S(=O)(c1ccc(SCCO)nc1)N1CCOCC1	11	0	2	-2	7
O=S(=O)(/N=C(\c1ccccc1)N1CCOCC1)c1cccs1	27*	-3	4	0	5
Cc1ccc(-c2cc(=O)c3cc(C)ccc3[nH]2)cc1	30*	1	.	-6	-11
O=C(Nc1ccccc1C(=O)NCCCN1CCOCC1)c1ccc(Cl)cc1	-4	-4	12	3	6
Cc1ccnc(NS(=O)(=O)c2ccc3ccccc3c2)n1	-2	-6	0	-1	-5
CCN(C(=O)CSc1nnc(-c2c[nH]c3ccccc23)n1C1CC1)C1CCS(=O)(=O)C1 (centres undefined)	5	13	-6	1	-8
CC(C)(C)c1cc(CP(=O)(c2ccccc2)c2ccccc2)cc(C(C)(C)C)c1O	4	-2	7	-5	1
O=C(Nc1nnc(SCc2ccc(F)cc2)s1)C1CC(=O)N(c2ccc3c(c2)OCCO3)C1 (centres undefined)	0	-1	4	0	0
CC1(C)CC(=O)c2c(O)cc(OCC(=O)Nc3ccc(CCO)cc3)cc2O1	-6	-4	11	-2	-8
Cc1ccc(S(=O)(=O)/N=C2\C=C(NS(=O)(=O)c3ccccc3)C(=O)c3ccccc32)cc1	65*	.	.	.	.
CC1(C)CC(NC(=O)C2CCC(=O)N(C3CC3)C2)CC(C)(C)C1 (centres undefined)	-1	-2	2	-1	-3
O=S(=O)(c1cccc2nsnc12)N1CCN(Cc2ccccc2)CC1	19*	-3	1	2	-9
CC1=CC(C)C2(CO)COC(c3cccnc3)C1C2C (centres undefined)	27*	0	-2	4	-4
Cc1c(C(=O)/C=C/N(C)C)nnn1-c1ccc(F)c(Cl)c1	38*	-2	7	0	-3
O=C(CC1C(=O)NCCN1C(=O)Nc1ccccc1)Nc1cccc(C(F)(F)F)c1 (centres undefined)	44*	0	25	-5	-1
COc1ccc(CC(=O)NCC(=O)N/N=C/c2sccc2C)cc1	4	-2	1	-1	-8

Bioassay records deposited in PubChem by several laboratories.
